The values below come from PubChem BioAssay (Tox21).

Each structure is given as a SMILES string. Records with an inconclusive call do not appear. Entries that show only a call come without a potency. The source holds several records for some structures; these can differ, active in one and inactive in another. Active and inactive are the calls of the source. Calls follow the shape of the dose curve; as a rule, active = well fitted activation curve with a large enough effect in the repeat runs; inconclusive = weak or mixed curves; inactive = flat fitted curve, though single readings scatter.
Potency is read from the fitted curve at half-maximal effect.

A short description of the assay: A CellTox Green Cytotoxicity Assay to monitor cytotoxicity in HepG2 cells - 16 hour (AID 1224876). Also: nearly all actives have a fitted effect of over 45% in size. Particulars: CellTox Green fluorescence; series mostly up to 76.8 µM. From the text: National Center for Advancing Translational Sciences [NCATS]
NIH Chemical Genomics Center [NCGC]
U.S. Environmental Protection Agency [EPA]
National Institutes of Environmental Health Sciences [NIEHS]
National Toxicology Program [NTP]
Cell-based models are critical for drug discovery. Determining the natural cytotoxic effects resulting from test compounds is an essential research activity. A CellTox Green Cytotoxicity Assay to monitor cytotoxicity in real time of continues cell culture during 40 hours of the compound treatment was used to screen Tox21 10K library compounds in HepG2 cells. CellTox Green Cytotoxicity Assay is a nonlytic, homogeneous, biofluorescent method to measure cytotoxicity in cell culture after experimental manipulation. The assay system uses a proprietary asymmetric cyanine dye that is excluded from viable cells but preferentially stains the dead cell's DNA. […] Viable cells produce no appreciable increases in fluorescence. Therefore, the fluorescence signal produced by the binding interaction with dead cell DNA is proportional to cytotoxicity.
The mixture of HepG2 cell suspension and reagents were dispensed at 600cells/6 ul/well in 1536-well tissue culture treated black solid bottom plates using a Multidrop dispenser. After the assay plates were incubated at a 37 C/5% CO2 incubator for 5 hours, 23 nL of compounds dissolved in DMSO, positive and negative controls was transferred to the assay plate by a pintool work station. The plates were incubated at 37 C for 40 hours. The fluorescence intensity were measured at 0h, 8h, 16h, 24h, 32h and 40h time points using ViewLux plate reader during compound treatment.
For `Oc1c(Br)cc(Br)cc1Br`, the Potency result was “inactive”.

For `Cc1ccccc1N`, the Potency result is “inactive”.

`COP(=S)(OC)SCN1C(=O)c2ccccc2C1=O`: the Potency result was “inactive”.

As to `O=C(O)CCCc1ccc(N(CCCl)CCCl)cc1`, the Potency result was “inactive”.

Consider `CNC(=O)Oc1cccc2ccccc12`, for which the Potency result was “inactive”.

For `C=CC#N`, the Potency entry is “inactive”.

On to `CCCOC(=O)c1ccccc1C(=O)OCCC`, for which the Potency entry is “inactive”.

Consider `O=C(O)C1C(C(=O)O)C2(Cl)C(Cl)=C(Cl)C1(Cl)C2(Cl)Cl` (stereo not given), for which the Potency result was “inactive”.

In the case of `O=S(=O)(O)OOS(=O)(=O)O`, the Potency entry was “inactive”.

With `COS(=O)(=O)OC`, the Potency entry was “inactive”.

For the compound `CN(C)NC(=O)CCC(=O)O`, the Potency result was “inactive”.

Turning to `[N-]=[N+]=CC(=O)OC[C@H](N)C(=O)O`, the Potency is 27.5 µM (active) and inactive.

As for `CN(C)CCC#N`, the Potency entry was “inactive”.

Regarding `ClCCOCCCl`, the Potency result is “inactive”.

Take `Cc1ccc(O)c(C)c1`: the Potency result was “inactive”.

With `O=C(O)c1cc(Oc2ccc(C(F)(F)F)cc2Cl)ccc1[N+](=O)[O-]`, the Potency result is “inactive”.

With `OC[C@@H](O)[C@H]1O[C@@H]2O[C@H](C(Cl)(Cl)Cl)O[C@@H]2[C@H]1O`, the Potency result is “inactive”.

As for `CNC(=O)O/N=C(\SC)C(=O)N(C)C`, the Potency result is “inactive”.

Regarding `O=C/C=C/c1ccccc1`, the Potency result was “inactive”.

As for `CNc1cnn(-c2cccc(C(F)(F)F)c2)c(=O)c1Cl`, the Potency result is “inactive”.

Consider `Cl[C@H]1OCCO[C@@H]1Cl`, for which the Potency result is “inactive”.

On to `O=C(O)COc1ccccc1`, for which the Potency result is “inactive”.

On to `C=CC(=O)OCCCCCC(C)C`, for which the Potency entry was “inactive”.

On to `CCNc1nc(Cl)nc(NC(C)C)n1`, for which the Potency result is “inactive”.

Take `OCC(O)CCl` (stereo not given): the Potency entry is “inactive”.

Take `Nc1nc(N)nc(NC2CC2)n1`: the Potency result is “inactive”.

Turning to `C/C=C/c1ccc2c(c1)OCO2`, the Potency result was “inactive”.

Regarding `C[C@H]1C(=O)O[C@@H]2CCN3CC=C(COC(=O)[C@](C)(O)[C@]1(C)O)[C@H]23`, the Potency entry is “inactive”.

Turning to `CC(=O)/C=C/c1ccccc1`, the Potency result is “inactive”.

Consider `COP(=S)(OC)Oc1ccc(SC)c(C)c1`, for which the Potency entry was “inactive”.

For `Cc1cccc(N)c1C`, the Potency result is “inactive”.

Regarding `N#CN=C(N)N`, the Potency result was “inactive”.

Consider `Cc1ccc(N)cc1`, for which the Potency result is “inactive”.

Take `O=C(O)C(Br)Br`: the Potency entry was “inactive”.

In the case of `N#Cc1cccc(C#N)c1`, the Potency entry was “inactive”.

`Cc1cccc(C)c1N`: the Potency entry was “inactive”.

Take `COC(=O)Nc1cccc(OC(=O)Nc2cccc(C)c2)c1`: the Potency result is “inactive”.

For the compound `Cc1ccc(N=C=O)cc1N=C=O`, the Potency result was “inactive”.

Take `CC(C)CCCCCCOC(=O)c1ccccc1C(=O)OCCCCCCC(C)C`: the Potency entry was “inactive”.

With `CC12CC1(C)C(=O)N(c1cc(Cl)cc(Cl)c1)C2=O` (stereo not given), the Potency result was “inactive”.
